High-throughput results from PubChem BioAssay.
Hits are enriched below; roughly 2.4% of the tested compounds scored in any of these assays.
FEN1 inh-1 = qHTS Assay for the Inhibitors of Human Flap endonuclease 1 (FEN1); 390,000 compounds, 0.35% hits; Recombinant FEN1 flap cleavage, fluorescence, 15 min; Potency, µM (highest dose often 114 µM), without a hit: at the top dose activity change, negative = inhibition, hits mostly inhibitors; further: on the % scale 0 is the no-effect control and ±100 the full control effect; nearly all actives have a fitted effect of over 65% in size
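Recombinant FEN1 (10 nM) was preincubated with pin-transferred compounds for 15 min at room temperature, then flap DNA substrate (50 nM final) was added. Plates were read at 0 and 15 min, and normalized concentration–response data were fitted to a four-parameter Hill equation.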
Pol kappa inh-1 = qHTS for Inhibitors of Polymerase Kappa; purified Pol kappa, fluorescent DNA synthesis assay, 10 min; Potency, µM (titrated, usually from 107 µM), for the others: at the highest dose activity, negative = inhibition, hits mostly inhibitors; 400,000 compounds, 0.53% hits; AID 588579, 2011; further: on the % scale 0 is the no-effect control and ±100 the full control effect
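Kinetic fluorescence readout at 0 and 10 min followed reaction start with substrate at 50 nM final. Beforehand, enzyme (10 nM Pol kappa) stood 15 min with compound at room temperature; buffer-only wells were negative controls.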
POLI inh = qHTS for Inhibitors of Polymerase Iota | DNA polymerase iota (Homo sapiens), Q9UNA4 | Pol iota fluorescent replication assay, 10 min | Potency, µM (top dose mostly 115 µM), for the others: at the top dose activity, negative = inhibition, hits mostly inhibitors | 390,000 compounds, 1% hits | AID 588590, 2011
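Fluorescent replication assay read twice, at 0 min and 10 min after adding 50 nM (final) substrate. Enzyme (10 nM) and compounds were first incubated 15 min at room temperature; enzyme-free buffer wells were negative controls.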
Pol eta inh-1 = qHTS for Inhibitors of Polymerase Eta; recombinant Pol eta, fluorescent DNA replication assay; DNA polymerase eta (Homo sapiens), Q9Y253; Potency, µM (doses to about 114 µM), for the others: at the top dose activity change, negative = inhibition, actives largely listed as inhibitors; 390,000 compounds, 1.2% hits; AID 588591, 2011; further: on the % scale 0 is the no-effect control and ±100 the full control effect
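Pol eta at 10 nM preincubated with compounds 15 min at room temperature; reaction started with fluorescent substrate (50 nM final) and read kinetically at 0 and 10 min.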
WRN helicase inh-1 = qHTS for Inhibitors of WRN Helicase | Bifunctional 3'-5' exonuclease/ATP-dependent helicase WRN (Homo sapiens), Q14191 | WRN helicase unwinding, fluorescent forked duplex, kinetic | Potency, µM (titrated, usually from 114 µM), inactives show top-dose activity change, negative = inhibition, usual class: inhibitors | 360,000 compounds, 0.46% hits; further: on the % scale 0 is the no-effect control and ±100 the full control effect; nearly all actives have a fitted effect of over 55% in size
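Primary qHTS, 1536-well format. 20 nM WRN + compound, 15 min RT; start with 100 nM forked fluorophore/quencher duplex, 2 mM ATP (final); kinetic read ex 525/em 598 nm.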
Pol beta inh = qHTS Assay for Inhibitors of DNA Polymerase Beta. Pol beta primer extension/strand displacement, fluorescence kinetic. Potency, µM (highest dose often 114 µM), for the others: at the highest dose activity change, negative = inhibition, most hits filed as inhibitors. 340,000 compounds, 1.3% hits. AID 485314, 2010; further: on the % scale 0 is the no-effect control and ±100 the full control effect
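Enzyme-only controls used 10 nM Pol beta; buffer lacking enzyme served as negative control. Compound preincubated 15 min, then 50 nM substrate added; 0 and 10 min reads at room temperature.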
POLI cherry-pick = qHTS for Inhibitors of Polymerase Iota: Confirmatory Assay for Cherry-picked Compounds. Pol iota primer extension, TAMRA/BHQ fluorescence. shares compounds with Pol kappa inh-1. Potency, µM, hits mostly inhibitors. 1,500 compounds, 77% hits
Pol kappa inh-2 = qHTS for Inhibitors of Polymerase Kappa: Confirmatory Assay for Cherry-picked Compounds; shares compounds with Pol eta inh-1; AID 720501, 2013; Potency, µM, actives largely listed as inhibitors; 920 compounds, 76% hits; purified Pol-kappa, fluorescent strand-displacement substrate
Pol eta inh-2 = qHTS for Inhibitors of Polymerase Eta: Confirmatory Assay for Cherry-picked Compounds | shares compounds with Pol eta inh-1 | Pol eta primer extension, TAMRA/BHQ fluorescence, 10 min | Potency, µM, most hits filed as inhibitors | 2,600 compounds, 64% hits
FEN1 inh-2 = qHTS Assay for the Inhibitors of FEN1: Confirmatory Assay for Cherry-picked Compounds. shares compounds with FEN1 inh-1. AID 720498, 2013. Potency, µM, actives largely listed as inhibitors. FEN1 flap cleavage, TAMRA/BHQ2 fluorogenic DNA substrate. 880 compounds, 79% hits; further: nearly all actives have a fitted effect of over 60% in size
WRN helicase inh-2 = qHTS for Inhibitors of WRN Helicase: Confirmatory Assay for Cherry-picked Compounds | shares compounds with WRN helicase inh-1 | Potency, µM (titrated, usually from 57.1 µM), inactives show at the top dose activity, negative = inhibition, most hits filed as inhibitors | WRN helicase DNA unwinding, fluorescence kinetic | AID 720497, 2013 | 610 compounds, 63% hits; further: nearly all actives have a fitted effect of over 65% in size
TO displacement = qHTS for Inhibitors of WRN Helicase: Thiazole Orange DNA Binding Counterscreen | thiazole orange DNA binding displacement, fluorescence | AID 720499, 2013 | Potency, µM (doses to about 57.1 µM), without a hit: top-dose activity change, negative = inhibition, usual class: inhibitors | 610 compounds, 10% hits | shares compounds with WRN helicase inh-1;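 further: drop in dye fluorescence marks compound binding to DNA; on the % scale 0 is the no-effect control and ±100 the full control effect; nearly all actives have a fitted effect of over 60% in size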
BLM helicase inh = qHTS for Inhibitors of WRN Helicase: BLM Helicase Counterscreen for WRN Inhibitors | 610 compounds, 60% hits | Recombinant BLM helicase DNA unwinding, red fluorescence | Potency, µM (series often up to 57.1 µM), without a hit: at the highest dose activity change, negative = inhibition, most hits filed as inhibitors | shares compounds with WRN helicase inh-1; further: nearly all actives have a fitted effect of over 60% in size
* hit, by the source's call; ? = inconclusive; . = not tested or not shown; [ ] = another dose, or the depositor's remark. The call rests on the fitted dose curve; in most records, active means well fitted curve in the direction sought with a large enough effect; inconclusive means small, poorly fitted or top-dose-only effect, or another doubt; inactive means no such curve, though single readings can be large; an effect the other way counts as inactive or inconclusive. Potency means the concentration at half of the fitted maximal effect.

SMILES	FEN1 inh-1	Pol kappa inh-1	POLI inh	Pol eta inh-1	WRN helicase inh-1	Pol beta inh	POLI cherry-pick	Pol eta inh-2	FEN1 inh-2	WRN helicase inh-2	TO displacement	BLM helicase inh	others
COc1ccc(NC(=O)c2c(C)oc3ccc(O)c(CN4CCN(Cc5ccccc5)CC4)c23)cc1	-2.8%	10.6%	-8.1%	-10.0%	.	21.5%	.	.	.	.	.	.
Cc1cccc(NC(=O)CN2C(=O)S/C(=C\c3ccc(O)c([N+](=O)[O-])c3)C2=O)c1	-1.4%	-15.3%	-8.3%	?	?	?	.	.	.	.	.	.
Cc1cc(C)c(S(=O)(=O)/N=C2\C=C(Nc3ccc(C(=O)O)cc3)C(=O)c3ccccc32)c(C)c1	?	89.1µM*	14.1µM*	11.2µM*	89.1µM*	22.4µM*	67*	16.9*	.	21.5µM*	?	15.2µM*
O=C(CSc1cccc2cccnc12)N/N=C/c1cccc(O)c1	14.8%	-23.6%	-8.1%	7.5%	-1.8%	-9.6%	.	.	.	.	.	.
COc1ccc(O)c(C(=O)c2cc(SCC(=O)O)c3nc4sc5c(c4c(=O)n3c2)CCCC5)c1	?	?	?	22.4µM*	25.1µM*	?	21.2*	47.8*	37.9*	21.5µM*	?	5.41µM*
CN(c1ccccc1)c1ccc(/C=C(\CCC(=O)O)c2nc3ccccc3s2)cc1[N+](=O)[O-]	?	?	22.4µM*	8.91µM*	26.7µM*	8.91µM*	26.7*	67.5*	67.5*	21.5µM*	27.1µM*	8.57µM*
Cc1cccc(C(=O)Oc2ccc(/C=N/NC(=O)c3cc(O)cc(O)c3)cc2)c1	?	50.1µM*	17.8µM*	7.94µM*	35.5µM*	7.08µM*	67*	33.8*	.	21.5µM*	?	13.6µM*	Pol kappa inh-2=15*
Cc1noc(C)c1C(=O)N1CCC2(CCN(Cc3cc(C(F)(F)F)cc(C(F)(F)F)c3)CC2)CC1	.	-10.5%[60.1 µM]	.	.	.	.	.	.	.	.	.	.
